For orientation: inhibition means the change of the read-out against control, counted positive when it falls.

For this test, the target named is T1, Serine/threonine-protein kinase Sgk1 (Homo sapiens) (UniProt O00141).
T1 sequence (whole entry): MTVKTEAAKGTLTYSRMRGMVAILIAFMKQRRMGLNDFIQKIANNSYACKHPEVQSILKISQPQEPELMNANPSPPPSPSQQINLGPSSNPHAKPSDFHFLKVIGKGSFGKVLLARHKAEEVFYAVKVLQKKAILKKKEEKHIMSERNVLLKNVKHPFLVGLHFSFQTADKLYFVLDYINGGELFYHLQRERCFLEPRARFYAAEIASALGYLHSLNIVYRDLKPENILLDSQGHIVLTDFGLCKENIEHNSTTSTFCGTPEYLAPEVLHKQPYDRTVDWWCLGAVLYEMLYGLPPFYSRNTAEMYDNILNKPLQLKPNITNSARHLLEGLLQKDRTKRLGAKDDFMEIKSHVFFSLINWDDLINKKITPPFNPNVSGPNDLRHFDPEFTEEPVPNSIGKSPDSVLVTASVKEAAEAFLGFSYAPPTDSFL
The note with it: at 0.1 µM.
Turning to `CCCNc1cccc(-n2ncc3c(N/N=C/c4ccncc4)ncnc32)c1`, the inhibition stood at 2.34%.

Consider `COC(=O)Nc1nc2ccc(Oc3ccc(NC(=O)Nc4cc(C(F)(F)F)ccc4F)cc3)cc2s1`, for which the inhibition is 0.33%.

With `N#Cc1ccc2c(-c3ccnc(NC4CC4)n3)c(-c3ccc(F)cc3)nn2c1`, the inhibition was 1.64%.

Turning to `Fc1cccc(COc2ccc(Nc3ncncc3C#Cc3ccccc3)cc2Cl)c1`, the inhibition turned out to be 3.17%.

With `NS(=O)(=O)c1cccc(N/C=C2\C(=O)Nc3ccccc32)c1`, the inhibition is 6.58%.

For the compound `COc1ccccc1-c1cc(/C=C2\C(=O)Nc3ncc(Br)cc32)cc(Br)c1O`, the inhibition turned out to be 4.47%.

Consider `COC(=O)Nc1nc2cc(Oc3ccc(NC(=O)Nc4ccccc4)cc3)ccc2[nH]1`, for which the inhibition was determined as 2.77%.

With `O=C(O[C@H]1CN[C@H](C#Cc2cc3ncnc(Nc4ccc5c(cnn5Cc5ccccc5)c4)c3s2)C1)N1CCOCC1`, the inhibition was -0.09%.

For `CCn1c(-c2nonc2N)nc2cncc(C(=O)NCCNC)c21`, the inhibition worked out at 3.75%.

Turning to `Cc1cc(O)cc(C)c1/C=C/c1cncc(C(=O)OC(C)(C)C)c1`, the inhibition was 1.6%.

As to `N#Cc1cccc(Nc2ncc(-c3ccccc3)o2)c1`, the inhibition is 2.75%.

Regarding `CNC(=O)c1sc(-n2cnc3cc(OC)c(OC)cc32)cc1OCc1ccccc1C(F)(F)F`, the inhibition is 2.16%.

`COc1ccc2ncn(-c3cc(O[C@H](C)c4ccccc4C(F)(F)F)c(C(N)=O)s3)c2c1`: the inhibition was 0.33%.

Take `COc1ccc(-c2nn3ncccc3c2-c2ccnc(Nc3ccc(F)c(F)c3)n2)cc1`: the inhibition stood at 3.06%.

Turning to `Cc1cc(O)cc(C)c1/C=C/c1cncc(C(N)=O)c1`, the inhibition stood at 1.6%.

For `Fc1ccc(Nc2nccc(-c3c(-c4ccc(C(F)(F)F)cc4)nn4ncccc34)n2)cc1F`, the inhibition was 2.17%.

Source of the values: ChEMBL document CHEMBL1961873, “Compounds: GSK PKIS; Assays: Nanosyn kinase panel” (2012).
